Records with an inconclusive call do not appear. A number with no mark means an inactive call. Active and inactive are the calls of the source. Calls follow the shape of the dose curve; as a rule, active = well fitted activation curve with a large enough effect in the signal ratio in the repeat runs (not every such curve was filed as active); inconclusive = weak or mixed curves; inactive = flat fitted curve, though single readings scatter; the % refers to the signal ratio.
% is scaled to controls: 0 for no effect and ±100 for the full control effect.

The nature of the test: qHTS assay to identify small molecule agonists of H2AX (AID 1224845). The following applies: CHO-K1 phospho-H2AX Ser139 HTRF, 3 h; series mostly up to 154 µM. From the text:
National Center for Advancing Translational Sciences [NCATS]
NIH Chemical Genomics Center [NCGC]
U.S. Environmental Protection Agency [EPA]
National Institutes of Environmental Health Sciences [NIEHS]
National Toxicology Program [NTP]
U.S. Food and Drug Administration [FDA]
HTRF phospho-H2AX (Ser139) assay (Cisbio Bioassays, US) enables the quantitative detection of the histone variant H2AX when phosphorylated on serine 139. When double-stranded DNA breaks, either by ionizing radiation or endogenous physiological processes, H2AX becomes phosphorylated at Ser139. This phospho-Ser139 serves as a sensitive biomarker for the detection of such breaks, localizing the site of DNA repair. So, HTRF phospho-H2AX Ser139 is a pertinent assay to study genome stability, the cell cycle, DNA repair, and it serves as a biomarker for cancer, and to understand aging. Wild type CHO-K1 cells were used to identify the inducers of Phospho-H2AX Ser 139 from the Tox21 10K compound collections.
Tox21 Assay Protocol Summary:
The CHO-K1 cells suspended in culture medium containing 10% FBS were dispensed at 1000 cells/ 3 ul/well in 1536-well white wall/solid bottom plates (Greiner Bio-One North America, NC) using a Multidrop Combi (Thermo Fisher Scientific Inc., Waltham, MA). After the assay plates were incubated at 37C overnight, 23 nl of compounds at 15 concentrations (from 5-48 columns) or positive control (from 1 to 4 columns) were transferred to the assay plates using a Pintool station (Wako, San Diego, CA) into each well resulting in a final DMSO concentration of 0.76%. After 3hr incubation at 37C, 1 uL/well Supplemented Lysis buffer (diluted 100 fold blocking reagent in lysis buffer) (HTRF Phospho-H2A.X (S139) Assay kit from Cisbio US Inc., Bedford, MA) was added using a Flying Reagent Dispenser (FRD) (Aurora Discovery, CA). After 10sec spin at 1000 rpm in a plate centrifuge, the assay plates were incubated at room temperature for 30 min. Then followed by the addition of 1 uL/well detection buffer (containing a mixture of two antibodies, one labeled with cryptate, Anti pH2AX (S139)-K and another labeled with d2, Anti H2AX-d2) using FRD. After incubation at room temperature for 24 hr, the time resolved fluorescence at excitation 320 nm and emissions at 665 nm and 620 nm was measured using an Envision plate reader (PerkinElmer, Waltham, MA).
For `Cc1ccc(N)cc1S(=O)(=O)O`, the outcome was inactive. Same read-out and setting: the result for `N#CCC(=O)NN` reads “inactive”; that for `CCN1CCCC1CN` (stereo not given), “inactive”. Still for that read-out and setting: with `CC(=O)O[C@H]1C[C@@H]2CC[C@@]1(C)C2(C)C` the entry was “inactive”. The same measure, in the same setting: the result for `CC(C)=CCC/C(C)=C/COC=O` reads “inactive”; that for `CCCCCC(C)O` (stereo not given), “inactive”. As to `CCNC(=O)NCc1cccc(Cl)c1`, the result was inactive.

On to `O=C(Cl)c1ccccc1[N+](=O)[O-]`, for which the result was inactive.

Consider `NCc1ccc(S(N)(=O)=O)cc1`, for which the compound was classed as inactive. Same read-out and setting: the result for `O/N=C/C=N/O` reads “inactive”; that for `Cc1c(N)cccc1Cl`, “inactive”; that for `CCCCOCC(C)O` (stereo not given), “inactive”. Still for that read-out and setting: the result for `C=C(C)[C@@H]1CC=C(C)CC1` reads “inactive”; that for `CC/C=C\CCOC(=O)c1ccccc1O`, “inactive”; that for `CC(=O)C1C(=O)C=C(C)OC1=O` (stereo not given), “inactive”. The same measure, in the same setting: with `CC(=O)CC(=O)Nc1ccc(C)cc1C` the entry was “inactive”; with `C=C(C)C1CC=C(C)C(=O)C1` (stereo not given), “inactive”. Regarding `CCC(C(=O)OCCN1CCOC(c2ccccc2)C1C)c1ccccc1` (stereo not given), the call was inactive.

Consider `Cc1c(NC(=O)c2cccnc2)c(=O)n(-c2ccccc2)n1C`, for which the call was inactive. Still for that read-out and setting: with `CCCCCCCCCCCCCCC(=O)NC(CO)CCCCCCCCCCCCCC` (stereo not given) the entry was “inactive”. Regarding `[O]=[Mo](=[O])=[O]`, the activation (H2AX phosphorylation) was -3.3% [at 31.6 µM].

For `CO[Si](CCCn1c(=O)n(CCC[Si](OC)(OC)OC)c(=O)n(CCC[Si](OC)(OC)OC)c1=O)(OC)OC`, the compound was called inactive. On to `CC(C)C1OCCN1CCOC(=O)NCCCCCCNC(=O)OCCN1CCOC1C(C)C` (stereo not given), for which the compound was called inactive.

With `Cc1c(Cl)cccc1Cl`, the compound was classed as inactive. Same read-out and setting: the result for `NCC1(Cc2noc(=O)[nH]2)CCCCC1` reads “inactive”. On the same count and under the same terms, with `C[Si]1(C)O[Si](C)(C)O[Si](C)(C)O[Si](C)(C)O[Si](C)(C)O1` the entry was “inactive”; with `COc1cc2c(cc1OC)C(=O)C(CC1CCN(Cc3ccccc3)CC1)C2` (stereo not given), “inactive”; with `O=C(O)CSCC(=O)NC1CCSC1=O` (stereo not given), “inactive”. On the same count and under the same terms, the result for `C=CC(=O)OCC1CCCO1` (stereo not given) reads “inactive”.

On to `CC(C)NCC(O)c1ccc2ccccc2c1` (stereo not given), for which the compound was classed as inactive. As for `CC(S)C(C)S` (stereo not given), the compound was called inactive. The same measure, in the same setting: with `Cc1ncc([N+](=O)[O-])n1CC(C)O` (stereo not given) the entry was “inactive”; with `CNCCS(=O)(=O)O`, “inactive”; with `C[C@]12CCC(=O)C=C1CC[C@H]1[C@@H]3CC[C@](O)(C(=O)CO)[C@@]3(C)C[C@H](O)[C@@]12F`, “inactive”.

`Cc1cc(-c2ccccc2)nnc1NCCN1CCOCC1`: the outcome was inactive. Consider `O=C1OCCO1`, for which the outcome was inactive.

`O=C(O)CNC(=O)CNC(=O)CNC(=O)CSC(=O)c1ccccc1`: the result was inactive. The same measure, in the same setting: with `CCC(=O)CC` the entry was “inactive”; with `CC1=C(C(=O)O)N2C(=O)[C@@H](NC(=O)[C@H](N)c3ccccc3)[C@H]2SC1`, “inactive”; with `O=C1CCC(=O)N1Cl`, “inactive”.
